Several values for one entry are separate records, joined by “and”; a condition that tells them apart may be missing. Equal values may be shown once. The panel holds about 83,000 compounds, 20% with a hit somewhere; the sample as a whole holds those more often.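 48-hour exposure, single concentration, 96-well plates; percent growth endpoint where 0 means no net growth. Active: below 10.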 Activity calls are given as the source filed them.
What was measured:
Experiment in all cases: NCI-60 one-dose screen, 48 h (100 = growth as untreated, 0 = no growth, -100 = all killed)
EKVX NSCLC = settings: 10 µM
SN12C renal = settings: 10 µM
UO-31 renal = settings: 10 µM
TK-10 renal = settings: 10 µM
ACHN renal = settings: 10 µM
CAKI-1 renal = settings: 10 µM
A498 renal = settings: 10 µM
RPMI-8226 leukemia = settings: 10 µM
MOLT-4 leukemia = settings: 10 µM unless noted
CCRF-CEM leukemia = settings: 10 µM

| SMILES | growth (EKVX NSCLC) | growth (SN12C renal) | growth (UO-31 renal) | growth (TK-10 renal) | growth (ACHN renal) | growth (CAKI-1 renal) | growth (A498 renal) | growth (RPMI-8226 leukemia) | growth (MOLT-4 leukemia) | growth (CCRF-CEM leukemia) |
| --- | --- | --- | --- | --- | --- | --- | --- | --- | --- | --- |
| COc1ccc2c(c1)[nH]c1c(/C=C/c3ccccc3)nccc12 | 62.2% (inactive) | 78.7% (inactive) | 25.7% (inactive) | 81.2% (inactive) | 61.1% (inactive) | 58.4% (inactive) | 71.2% (inactive) | 25.2% (inactive) |  |  |
| CN(C)c1ccc(/C=C/c2ccnc3ccccc23)cc1N | 52.5% (inactive) | 70.5% (inactive) | 45.5% (inactive) | 74.7% (inactive) | 68.6% (inactive) | 60.9% (inactive) | 62.8% (inactive) | 37.4% (inactive) |  |  |
| COc1ccc(N)c2c1C(=O)c1ccccc1C2=O | 106% (inactive) | 93.9% (inactive) | 68.5% (inactive) | 102% (inactive) | 96.9% (inactive) | 74% (inactive) | 93.4% (inactive) | 88.9% (inactive) | 67% (inactive) |  |
| O=c1[nH]cc(/C=N\Nc2ccccc2)c(=O)[nH]1 | 56.4% (inactive) | 68.7% (inactive) | 26% (inactive) | 78% (inactive) | 40.3% (inactive) | 41.6% (inactive) | 87.5% (inactive) | 76.5% (inactive) |  |  |
| N#C/C(=C/N1C(=O)/C(=C/c2ccc([N+](=O)[O-])cc2)SC1=S)c1nc2ccccc2s1 | 82.3% (inactive) | 89.3% (inactive) | 64% (inactive) | 96.3% (inactive) | 86.5% (inactive) | 97% (inactive) | 6.8% (active) | 67.4% (inactive) |  |  |
| N#CC(=C1C=CC(=NO)C=C1)c1ccccc1 | 55.1% (inactive) | 10.3% (inactive) | 48.4% (inactive) | 27.2% (inactive) | 9.06% (active) | 52.3% (inactive) | 48% (inactive) | -13% (active) |  |  |
| CCC(C)(c1ccc(O)c(C)c1)c1ccc(O)c(C)c1 | 82.5% (inactive) | 84.9% (inactive) | 76% (inactive) | 249% (inactive) | 98.8% (inactive) | 62.1% (inactive) | 110% (inactive) | 84.1% (inactive) |  |  |
| Cn1c2nc3ccccc3c-2nc2ccccc21 | 81.2% (inactive) | 95% (inactive) and 87.7% (inactive) | 71.9% (inactive) and 48.3% (inactive) | 113% (inactive) and 109% (inactive) | 94.4% (inactive) and 79.1% (inactive) | 73.9% (inactive) and 93.6% (inactive) | 45.9% (inactive) and 80.3% (inactive) | 94.9% (inactive) and 96.8% (inactive) | 97.9% (inactive) and 96.7% (inactive) | 95.8% (inactive) and -21.8% (active) |
| NCc1c(O)ccc2ccccc12 | 106% (inactive) | 90.9% (inactive) | 81.3% (inactive) | 108% (inactive) | 103% (inactive) | 74.3% (inactive) | 105% (inactive) | 101% (inactive) |  |  |
| O=C(NC(=S)Nc1ccccn1)c1ccccc1 | 74.8% (inactive) | 97.1% (inactive) | 93.9% (inactive) | 125% (inactive) | 95.1% (inactive) | 82% (inactive) | 70.5% (inactive) | 60.4% (inactive) |  |  |
| Nc1nc(N)c2cc(Sc3ccc4ccccc4c3)ccc2n1 | 38.2% (inactive) | 27.9% (inactive) | 22% (inactive) | 49.5% (inactive) | 28.2% (inactive) | 17.3% (inactive) | 58.5% (inactive) | -11.9% (active) |  |  |

Reference: PubChem BioAssay (NCI)
